Screening results as filed in PubChem BioAssay.
GLP-1R inv ag: acts as inverse agonist at human GLP-1 receptor. P43220. HEK293 GLP-1R CRE-luciferase, luminescence, 24 h; GLP-1R form is constitutively active. AID 624417. Potency, µM (titrated, usually from 38.3 µM), hits mostly inhibitors. 410,000 tested, 1.6% active; note: nearly all actives have a fitted effect of over 55% in size
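Cells are plated, allowed 12 hours at 37 deg C, then treated with compounds for 24 hr before luciferase detection reagent is added and luminescence is read after 12 min at room temperature. The HEK293 line carries constitutively active GLP-1R with a cAMP-responsive reporter.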
ClpP mod: qHTS Assay for Activators of ClpP | purified B. subtilis ClpP, FRET peptide cleavage, 20 min | Potency, µM (highest dose often 57.5 µM) | 340,000 tested, 1.9% active | AID 651965, 2013; active = well fitted falling curve with a large enough effect; inconclusive = small, poorly fitted or top-dose-only effect; inactive = no such curve, though single readings can be large or run the other way; note: the source files actives as falling curves though it sought activators and does not explain the sign; nearly all actives have a fitted effect of over 65% in size
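Purified B. subtilis ClpP, 10 microg/mL final in Tris/HCl pH8 with KCl, BSA, glycerol and Tween-20, cleaved an Abz/nitrotyrosine-quenched decapeptide. Fluorescence (ex 320, em 430) was read at 0 and 20 min at room temperature. Delta was normalized to 5.8 microM ADEP and DMSO/no-enzyme controls.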
HEK293 tox: cytotoxicity counter-screen for GLP-1 receptor inverse agonists | 410,000 tested, 0.13% active | HEK293 cAMP-luciferase reporter cells, luminescence, 24 h | Potency, µM (doses to about 38.3 µM), usual class: inhibitors;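 note: loss of luciferase light is scored as toxicity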
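Compound-treated cells are incubated 24 hr at 37 deg C under 5% CO2 after a 12 hour attachment period, then luciferase detection reagent is added and luminescence is measured following 12 min at room temperature; lowered signal indicates toxicity.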
GLP1R ag: GLP-1 receptor (human) agonism | 380,000 tested, 0.007% active | HEK293 GLP-1R CRE-luciferase, luminescence, 4-6 h; cells express a hypersensitive GLP-1R form | Potency, µM (highest dose often 45.6 µM), usual class: activators | AID 624172
Each line names hits and unclear results; the compound was inactive in the other large screens; ! = repeats disagree. Shown are actives, neighbours in structure and some others; about 3.2% of the full set was active somewhere. Unless noted, calls come from the whole dose curve; as a rule, active = well fitted curve in the direction sought with a large enough effect; inconclusive = small, poorly fitted or top-dose-only effect, or another doubt; inactive = no such curve, though single readings can be large; an effect the other way counts as inactive or inconclusive.

Cc1cc(N/N=C/c2ccc(O)c(C)c2O)nc(-c2ccccc2O)n1	GLP-1R inv ag inconclusive, HEK293 tox 10µM
Cc1cccc(-n2c(/C=C/c3ccccc3O)nc3ccccc3c2=O)c1	GLP-1R inv ag inconclusive (no result: GLP1R ag)
O=C1c2ccccc2-c2n[nH]c(=O)c3ccc(N4CCCCC4)c1c23	HEK293 tox inconclusive (no result: ClpP mod)
COC(=O)NC(NC(=S)Nc1ccc([N+](=O)[O-])cc1)C(Cl)(Cl)Cl (centres undefined)	GLP-1R inv ag 11µM, HEK293 tox inconclusive
Nc1c(C(=O)NCCN2CCOCC2)c2nc3ccccc3nc2n1Cc1ccccc1	none (no result: ClpP mod)
CCOC(=O)c1c(N)n(CCN2CCCCC2)c2nc3ccccc3nc12	ClpP mod 32µM
Cc1ccc(C)c(NC(=O)CSc2nnc([C@@H](N)Cc3c[nH]c4ccccc34)o2)c1	none
COc1cc2c(cc1O)[C@@H]1Cc3ccc(OC)c(O)c3CN1CC2	GLP-1R inv ag 10µM, HEK293 tox inconclusive
O=C(NCC(c1ccco1)N1CCCC1)c1cccc(S(=O)(=O)N2CCc3ccccc32)c1 (centres undefined)	GLP-1R inv ag inconclusive
COc1cc(C[C@H](C)N)c(OC)cc1C	none (no result: GLP-1R inv ag, ClpP mod, HEK293 tox)
Cc1ccc2c(c1)CC1(CN2C)C(=O)NC(=O)N(CCc2ccccc2)C1=O (centres undefined)	none
CCCCn1cnc2cc(NCc3cccc(OC)c3O)ccc21	ClpP mod 32µM
C=C/C=C/CC1=C(C)[C@@H](OC(=O)[C@@H]2[C@@H](/C=C(\C)C(=O)OC)C2(C)C)CC1=O (tested in a mixture with another compound)	none (no result: GLP-1R inv ag, ClpP mod, HEK293 tox)
Cc1cccc(C)c1NC(=O)C(c1ccncc1)n1c(=O)c(-c2cc3ccccc3[nH]2)nc2ccccc21 (centres undefined)	GLP-1R inv ag inconclusive (no result: GLP1R ag)
Cc1ccc(-c2csc(-c3c[nH]c4ccccc34)n2)c(C)c1	GLP-1R inv ag 10µM, ClpP mod inconclusive, HEK293 tox inconclusive
COc1ccc2c(c1)-c1c(ssc1=S)C(C)(C)N2S(=O)(=O)c1ccc(C)cc1	GLP-1R inv ag 2.8µM, HEK293 tox inconclusive
COc1ccc(-c2ccc3n2Cc2cnnn2-c2ccccc2-3)cc1	none
Cc1ccc(C)c(NC(=O)C(Sc2nc3ccc(C)cc3[nH]2)c2ccccc2)c1 (centres undefined)	GLP-1R inv ag 3.2µM, HEK293 tox inconclusive (no result: ClpP mod)
C[C@]12CC[C@@H]3c4ccc(OC(=O)N(CCCl)CCCl)cc4CC[C@@H]3[C@H]1CC[C@@H]2OP(=O)(O)O	none (no result: GLP-1R inv ag, ClpP mod, HEK293 tox)
Cn1cc(C(=O)OCC(=O)NC2CCCCC2)c2ccccc21	none
COC(=O)C[C@]1(C(=O)OC)CN(C#N)N(c2ccc(Cl)cc2)C12c1ccccc1-c1ccccc12	GLP-1R inv ag inconclusive, HEK293 tox 1.1µM
COc1cccc(OC)c1C(=O)NC(=S)N1CCN(c2ccc(C(F)(F)F)cc2[N+](=O)[O-])CC1	GLP-1R inv ag inconclusive, HEK293 tox inconclusive
C=CCNC(=O)c1c(N)n(Cc2ccco2)c2nc3ccccc3nc12	ClpP mod 16µM
CCC1C(c2ccccc2)NC(c2ccccc2)CC1(O)c1ccc(F)cc1 (centres undefined)	GLP-1R inv ag 11µM, HEK293 tox inconclusive
O=S(=O)(NC1CC(NS(=O)(=O)OCC(Cl)(Cl)Cl)C2CCCCC12)OCC(Cl)(Cl)Cl (centres undefined)	GLP-1R inv ag inconclusive
COc1ccc(N2CCN(C(=O)CCCCCn3c(=S)[nH]c4ccc(N5CCOCC5)cc4c3=O)CC2)cc1	GLP-1R inv ag inconclusive
C=C(C)[C@@]12OC3(c4ccccc4)O[C@@H]1C1[C@@H]4O[C@]4(CO)[C@@H](O)[C@]4(O)C(=O)C(C)=C[C@H]4[C@@]1(O3)[C@H](C)[C@H]2OC(=O)/C=C/C=C/c1ccccc1 (some centres undefined)	GLP-1R inv ag 2.8µM
COc1cc(/C=C2\SC(=S)N(Nc3ncc(C(F)(F)F)cc3Cl)C2=O)ccc1O	GLP-1R inv ag 10µM, HEK293 tox inconclusive
CN1CC2(Cc3c1ccc1ccccc31)C(=O)OC(C)(C)OC2=O	ClpP mod 14µM!
CCCCc1ccc(C2C3=C(CC(C)(C)CC3=O)NC3=C2C(=O)c2ccccc23)cc1 (centres undefined)	GLP-1R inv ag 3.5µM, HEK293 tox inconclusive
O=C(NC(c1ccc(F)cc1)c1ccc2ccccc2n1)C1CCN(CCOc2ccc(Cl)cc2)CC1 (centres undefined)	GLP-1R inv ag 6.3µM, HEK293 tox inconclusive
O=C(c1ccc(Cl)cc1)c1cn(Cc2ccccc2)c2cc3c(cc2c1=O)OCCO3	GLP-1R inv ag inconclusive (no result: GLP1R ag)
COc1ccc(N2CCN(C(CNC(=O)Oc3ccccc3)c3cccnc3)CC2)cc1 (centres undefined)	none
CC(=O)Nc1cnc(-c2ccccc2O)cn1	GLP-1R inv ag inconclusive
C[C@]12CC[C@@H]3c4ccc(OC(=O)N(CCCl)CCCl)cc4CC[C@H]3[C@@H]1CC[C@@H]2OP(=O)(O)O	none (no result: GLP-1R inv ag, ClpP mod, HEK293 tox)
Cc1ccc(C(C)C)c(OCc2nn(CC(=O)c3ccc(OC(F)F)cc3)c3[n+]2CCCCC3)c1	GLP-1R inv ag inconclusive, HEK293 tox inconclusive (no result: ClpP mod)
COc1ccc(-c2cc(C(=O)N3CCN(c4ccccc4OC)CC3)c3cc(C(C)C)ccc3n2)cc1	GLP-1R inv ag 8.9µM, ClpP mod inconclusive (no result: GLP1R ag)
c1ccc(CCc2ccc3n2Cc2cnnn2-c2ccccc2-3)cc1	GLP-1R inv ag 11µM
CCCC1(CC(C)C)C(=O)NC(=S)NC1=O	ClpP mod 28µM
CCc1c(C)c2ccc(OCC(N)=O)cc2oc1=O	ClpP mod 6.3µM
Cc1c(C)c2ccc(OCC(=O)N3CCC(C(=O)O)(c4ccccc4)CC3)cc2oc1=O	none
CCc1ccc(OCC(=O)NC(NC(=S)Nc2ccccc2)C(Cl)(Cl)Cl)cc1 (centres undefined)	GLP-1R inv ag 4µM, HEK293 tox inconclusive
CCOc1ccccc1N=C1SCCCN1C	none
CCC(C)NC(=O)c1c(N)n(CC2CCCO2)c2nc3ccccc3nc12 (centres undefined)	GLP-1R inv ag 7.9µM, ClpP mod 35µM
COC(CN(C(=O)CCl)C(C(=O)NC1CCCCC1)c1ccccc1C)OC (centres undefined)	GLP-1R inv ag 10µM, HEK293 tox inconclusive
Cc1ccc(-c2cc(C(=O)N3CCN(c4ncccn4)CC3)c3ccccc3n2)cc1	GLP-1R inv ag inconclusive, ClpP mod inconclusive, HEK293 tox inconclusive
C[C@@H]1CCCCO[C@@H](CN(C)CC2CCCCC2)[C@@H](C)CN([C@H](C)CO)C(=O)c2cc(NS(=O)(=O)c3ccc(Cl)cc3)ccc2O1	GLP-1R inv ag 10µM, HEK293 tox inconclusive
COC(=O)[C@@H]1[C@@H](C(=O)OC)C2(c3ccccc3-c3ccccc32)N(c2ccc(Cl)cc2)N1C#N	GLP-1R inv ag 4µM
Nc1ccc2ccc3cccc[n+]3c2c1	none (no result: ClpP mod)
CCOC(=O)C1=C(CN2CCN(c3ccc(C)cc3C)CC2)NC(=O)NC1c1ccc(OC)cc1 (centres undefined)	GLP-1R inv ag inconclusive (no result: GLP1R ag)
COCCNC(=O)c1c(NC(=O)c2ccco2)n(Cc2ccccc2)c2nc3ccccc3nc12	ClpP mod 25µM
CSc1ccccc1C(=O)C1CCCN(Cc2cccc(C)n2)C1 (centres undefined)	GLP-1R inv ag 11µM, HEK293 tox inconclusive (no result: ClpP mod)
Cc1ccc(Cn2cc(C=O)c3ccccc32)cc1	GLP-1R inv ag inconclusive (no result: ClpP mod)
